# Data from PubChem BioAssay AID686978 (National Center for Advancing Translational Sciences (NCATS), 2013).
# The whole screen tested about 420,000 compounds, of which about 64,000 (15%) were called active. Another 27% or so got no clear call; they are omitted. A selection follows. Unmarked numbers belong to inactive results. The call rests on the fitted dose curve; in most records, active means well fitted inhibition curve with a large enough effect; inconclusive means small, poorly fitted or top-dose-only effect; inactive means flat fitted curve, though single readings scatter.
# Experiment: qHTS for Inhibitors of human tyrosyl-DNA phosphodiesterase 1 (TDP1): qHTS in cells in absence of CPT; further: nearly all actives have a fitted effect of over 55% in size
# Settings: DT40 Tdp1-/- hTDP1 cells, no CPT, ATP luminescence, 48 h; activity change, negative = growth inhibition: at 46.2 µM (top of the series)
# In short: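 Growth kinetics read by CellTiter-Glo luminescence after ≥48 hr at 37 °C. Cells: DT40 Tdp1-/- stably carrying human TDP1, 400 per well, compound exposure in the absence of CPT (DMSO vehicle).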
# On the % scale 0 is the no-effect control and ±100 the full control effect; potency means the concentration at half of the fitted maximal effect.
Compound,"activity change, negative = growth inhibition [%]",Potency
Cc1ccc(C(=O)N(CC(=O)NC2CCCC2)c2ccc(F)cc2)s1,-24.1,
Cc1ccc(SCC(=O)N2CCN(c3ccc(F)cc3)CC2)cc1,-28,
COc1ccc(-c2ocnc2C(=O)Nc2ccc3c(c2)CCC3)cc1,-22.7,
COc1ccccc1NC1=NC(c2ccc(Cl)cc2)N=C(N)N1 (stereo not drawn),,5.8 µM (active)
Cc1oc(-c2cccc(NC(=O)c3ccccc3)c2)nc1CNC(=O)c1cnc2ccccn2c1=O,-2.25,
Cc1ccccc1OCC(=O)NNC(=O)c1cc(S(=O)(=O)N(C)C)ccc1N1CCCC1,-22.5,
CCOC(=O)/C=C/CN(C(=O)OC(C)(C)C)S(=O)(=O)N1CC=CC1,1.07,
O=C(c1cc2ccccc2o1)N1CCN(Cc2ccccc2)CC1,5.01,
O=C1c2ccccc2C(=O)N1c1ccc(S(=O)(=O)N2CCOCC2)c2ccccc12,-11.7,
CC1O[C@@H](OC2C(O)C(C)O[C@H](OC(=O)[C@]34CCC(C)(C)C[C@H]3C3=CCC5[C@@]6(C)CC(O)C(O[C@@H]7OC(CO)C(O)[C@@H](O)[C@@H]7O)[C@@](C)(C(=O)O)C6CC[C@@]5(C)[C@]3(CO)CC4)C2O[C@H]2OC(C)[C@@H](O[C@@H]3OCC(O[C@@H]4OC(CO)C(O)[C@H](O)C4O)[C@@H](O)[C@@H]3O)[C@H](O)C2O)C(O)C(O)C1O (stereo partly drawn),-0.939,
O=C(CN1CCCC1)N1CCN(c2ccccc2)CC1,4.2,
Fc1ccc(COc2ccc(-c3nnco3)cc2)cc1,-10.2,
COc1ccc(C(=O)Nc2cccc(S(C)(=O)=O)c2)cc1,,23.1 µM (active)
O=[N+]([O-])c1ccccc1SNc1ccccn1,,16.4 µM (active)
O=C1NC(Cc2ccccc2)c2nc3ccc(Br)cc3c(=O)n2-c2cc3ccccc3cc21 (stereo not drawn),,7.31 µM (active)
CCNC(=O)CCc1nc(-c2ccc(C)cc2)no1,-26.5,
CCOc1ccc(S(=O)(=O)N2CCC(C(=O)NCc3ccccn3)CC2)cc1Cl,-12.9,
COc1ccc(OCC(=O)N2CCN(C(=O)COc3ccccc3)CC2)cc1,-0.321,
Cc1cc(C)cc(NC(=O)CSc2nc(=O)n(CCN3CCOCC3)c3c2CCC3)c1,-14.7,
COCc1cc(C)n(CC(=O)NCC2CCCO2)c(=O)c1C#N (stereo not drawn),8.62,
O=C(c1ccncc1)N1CCN(S(=O)(=O)c2cccc([N+](=O)[O-])c2)CC1,2.95,

Compound,"activity change, negative = growth inhibition [%]",Potency
CN(C)CCCNC(=O)c1cc(C(=O)Cc2ccc(Cl)cc2)c[nH]1,-22.6,
O=C(c1cccc(Br)c1)N1CCN(C2=NS(=O)(=O)c3ccccc32)CC1,,inactive
CC(CNC(=O)c1ccc(Br)o1)NC(=O)c1ccc(Br)o1 (stereo not drawn),,4.61 µM (active)
N#Cc1c(N)sc2c1CCN(C(=O)OCc1ccccc1)C2,-24.9,
CC(=O)Nc1ccc2nc(SCCOc3cc(C)cc(C)c3)sc2c1,,16.4 µM (active)
Cc1ccc(NC(=O)Cc2nnc(SCC(=O)Nc3nncs3)n2C)cc1,1.58,
C/C(=N/NC(=O)CSc1ccccn1)c1ccc([N+](=O)[O-])cc1,2.71,
CCOC(=O)C1(C)CCCN(C(=O)c2ccc(N(C)C)cc2)C1 (stereo not drawn),-16.9,
CN(C(=O)c1ccc(NC(=O)Cc2cccc(NC(=O)C3CCN(C(=O)c4ccccc4)CC3)c2)cc1)C1CC1,1.83,
CC(Sc1nnc(CNC(=O)c2ccccc2F)n1C)C(=O)Nc1nccs1 (stereo not drawn),-15,
COc1ccccc1NS(=O)(=O)N(C)C,-6.71,
O=C(Cn1c(=O)sc2ccccc21)Nc1ccc2c(c1)OCCO2,-13.3,
O=C(NC1CCN(S(=O)(=O)c2ccc(F)cc2)CC1)c1ccccc1,6.91,
Cc1ccc(C2CC2C(=O)NN)cc1 (stereo not drawn),-0.402,
CCN1C[C@@H]2[C@@H]3C(=O)N(Cc4ccccc4)C(=O)[C@@H]3[C@](C)(C1=O)N2C(=O)c1ccc(C(C)(C)C)cc1,-28,
c1ccc(CNc2ncncc2-c2cccnc2)cc1,-3.74,
CSc1nnnn1-c1c(C)cc(C)cc1C,7.83,
Cc1cccc(NC(=O)c2cccnc2Cl)n1,21.4,
c1ccc(C2c3[nH]c4ccccc4c3CCN2Cc2cccn2-c2cccnc2)nc1 (stereo not drawn),,5.8 µM (active)
CC1CCN(C2=NC(=O)/C(=C/c3cn[nH]c3-c3ccccc3)S2)CC1,,14.6 µM (active)
Cc1ccc(NC(=O)N2CCSc3ccccc32)cc1,-29.7,

Compound,"activity change, negative = growth inhibition [%]",Potency
CCCCNC(=O)C(C)N(CCN(C)C)C(=O)CCCN1C(=O)NC(c2ccc(Cl)cc2)C(C(=O)OCc2ccccc2)=C1C (stereo not drawn),,18.4 µM (active)
CCc1nnc(NC(=O)c2c(O)c3c([nH]c2=O)CCCC3)s1,-24.8,
CC(=O)C1(C)N(O)C(C)(C)C(c2cccs2)=[N+]1[O-] (stereo not drawn),1.43,
S=C(Nc1ccc(Br)cc1Cl)N1CCC2(CC1)OCCO2,-14.2,
CCC(C)(C(=O)NC1CCCC1)N(C(=O)CNC(C)=O)c1ccc(C)cc1 (stereo not drawn),-23,
COC(=O)c1ccc(NC(=O)CSc2nnc(-c3ccncc3)n2C)cc1,-0.574,
Cc1ccc(-n2c3nc(=O)[nH]c(=O)c-3cc3c(Cl)cccc32)cc1,,0.731 µM (active)
Cc1c(CN2CCCCC2)c(O)n(CCO)c(=O)c1C#N,3.18,
CC(C)n1c(=O)[nH]c2cc(C(=O)Nc3ccccc3)ccc21,-17,
CS(=O)(=O)n1nc(-c2ccco2)nc1N,-3.7,
C=CCN(C(=O)Nc1ccc2oc(C)nc2c1)c1ccccc1,,20.6 µM (active)
Cc1cc(NCc2cccnc2)no1,-4.16,
CCN(Cc1cc2cc(C)ccc2[nH]c1=O)S(=O)(=O)c1ccccc1,-13,
COCCCNC(=O)[C@H]1N2C(=O)c3ccccc3C2SC1(C)C (stereo partly drawn),0.674,
CCOC(=O)c1cc(-c2sc(NC(=O)c3ccccc3)nc2C)n(CCO)n1,,6.51 µM (active)
Cc1ccc(C(C)(C)C)c(OCCCCN2CCCC2)c1,,29.1 µM (active)
Cc1cc2cc(CNC(=O)c3cccs3)ccc2[nH]1,-9.84,
Cc1cc(-c2ccc(C)c(S(=O)(=O)Nc3ccc(S(N)(=O)=O)cc3)c2)on1,1.72,
O=C(CSCC(=O)Nc1cccc([N+](=O)[O-])c1)Nc1ccccc1,-19.4,
CCN(CC)c1ccc(/C=C/c2c(C)cnc3ccc(C)cc23)cc1,,20 µM (active)
CSc1nc(C)nc2c1c(=O)n(C)c(=O)n2C,-4.7,
